Inconclusive results are not listed. Calls of active or inactive are those of the source. Calls come from the whole dose curve; as a rule, active = well fitted cell-killing curve with a large enough effect; inconclusive = small, poorly fitted or top-dose-only effect, or effect the other way; inactive = flat fitted curve, though single readings scatter.
Columns and labels:
Test in all cases: Primary qHTS to identify gynecologic anti-cancer compounds using libraries of approved drugs and bioactive compounds (AID 1345084); note: nearly all actives have a fitted effect of over 55% in size
Conditions in all cases: Gynecologic cancer cell panel viability, ATPlite luminescence, 48 h; series mostly up to 57.5 µM
OV90 = system: OV90
Method in brief: (§1)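 Luminescence from the ATPlite ATP-monitoring reagent indicates viable cell number; lower signal means cytotoxicity. Cells received compound 16 h after seeding and were exposed for 48 h across five concentrations.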

PA-1 = system: PA-1
Method in brief: as §1

SKOV3 = system: SKOV3
Method in brief: as §1

Tov-21-G = system: Tov-21-G
Method in brief: as §1

Tov112D = system: Tov112D
Method in brief: as §1

Measured: Potency

CCOC(=O)C(CCc1ccccc1)NC(C)C(=O)N1Cc2ccccc2CC1C(=O)O (stereo not given)
inactive: all assays above

COc1cc(/C=C/C(=O)O[C@H]2C[C@@H]3C(C(=O)O)=CO[C@@H](O[C@@H]4O[C@H](CO)[C@@H](O)[C@H](O)[C@H]4O)[C@@H]3[C@H]2C)ccc1O
inactive: all assays above

CC(C)=C1C[C@@]2(C)C(=CC1=O)CC[C@@H](O)[C@@H]2C
inactive: all assays above

C=C1[C@H](OC(C)=O)[C@H]2[C@@H](OC(C)=O)C(C)C[C@]2(OC(C)=O)C(=O)[C@H](C)/C=C/C(C)(C)C(=O)[C@H](OC(=O)C(C)C)[C@H]1OC(C)=O (stereo not given in full)
inactive: all assays above

COc1cccc(OC)c1-c1ccc(C[C@H](NC(=O)c2c(Cl)cccc2Cl)C(=O)O)cc1
inactive: all assays above

CN1CCN(C2=Nc3ccccc3Nc3ccc(O)cc32)CC1
inactive: all assays above

COc1cc(O[C@@H]2O[C@H](CO[C@H]3OC[C@](O)(CO)[C@H]3O)[C@@H](O)[C@H](O)[C@H]2O)cc(OC)c1O
inactive: all assays above

COC1OC(OC)C(O)(CCC2(C)C(C)CCC3(C)C2CC(O)C(O)C32CO2)C1O (stereo not given)
inactive: all assays above

COC(=O)c1c(CC=C(C)C)c(OC2OC(CO)C(O)C(O)C2O)c2ccccc2c1OC1OC(CO)C(O)C(O)C1O (stereo not given)
inactive: all assays above

Source: PubChem BioAssay (NCATS)
